Laboratory results published in PubChem BioAssay AID1159580 (chemical genetic matrix, 2015).
Values joined by “and” are separate entries in the source; they are usually repeats but may differ in a detail not shown here. Identical values can stand only once. Hit rate of the full screen: of about 5,500 compounds, about 2,000 (36%) were called active. Another 18% or so got no clear call; they are omitted. Cut-off read from the data, not from the text of the source: active = normalized growth mostly below about 0.91 (no sharp cut-off); inconclusive = no clear call, values can overlap the other calls; inactive = mostly above about 0.92. The list shows a part of the results.

Assay: chemical genetic growth profiling, strain panel (AID 1159580);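 note: tested at 20 µM; growth read once vehicle control cultures reached saturation at 30 °C; 1 = growth at the plate median or of vehicle wells; lower values mean less growth of the strain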
Conditions: S. cerevisiae deletion strains, growth OD

Measured: normalized growth

COc1ccccc1N1CCN(CCCNc2cc(=O)n(C)c(=O)n2C)CC1
inactive: locus YAL013W, strain DEP1, hits give low values 0.976 | locus YAL021C, strain ccr4, hits give low values 0.998 | locus YAL026C, strain drs2, hits give low values 1.02 | locus YAL030W, strain snc1, hits give low values 1.01 | locus YAL040C, strain CLN3, hits give low values 1 | locus YBL061C, strain skt5, hits give low values 1.01 | locus YBR009C, strain hhf1, hits give low values 1 | locus YBR021W, strain FUR4, hits give low values 1.05 | locus YBR023C, strain chs3, hits give low values 1.02 | locus YBR171W, strain sec66, hits give low values 1.02 | locus YBR229C, strain ROT2, hits give low values 0.952 | locus YBR231C, strain swc5, hits give low values 1.01 | locus YBR279W, strain paf1, hits give low values 1.01 | locus YCL011C, strain gbp2, hits give low values 1.01 | locus YCL016C, strain dcc1, hits give low values 1.01 | locus YCL029C, strain bik1, hits give low values 0.984 | locus YCL061C, strain MRC1 (second series), hits give low values 1 | locus YCL061C, strain MRC1, hits give low values 1.02 | locus YCL069W, strain vba3, hits give low values 1.02 | locus YCR088W, strain abp1, hits give low values 1.01 | locus YDL005C, strain med2, hits give low values 1.02 | locus YDL035C, strain GPR1, hits give low values 0.986 | locus YDL040C, strain nat1, hits give low values 0.994 | locus YDL074C, strain BRE1, hits give low values 0.961 | locus YDL101C, strain DUN1, hits give low values 0.959 | locus YDL134C, strain PPH21, hits give low values 0.984 | locus YDL185W, strain tfp1, hits give low values 0.961 | locus YDL192W, strain arf1, hits give low values 0.99 | locus YDR001C, strain nth1, hits give low values 1.01 | locus YDR069C, strain doa4, hits give low values 1.01 | locus YDR101C, strain arx1, hits give low values 0.994 | locus YDR137W, strain rgp1, hits give low values 1.03 | locus YDR150W, strain NUM1, hits give low values 0.968 and 1.01 | locus YDR159W, strain sac3, hits give low values 1 | locus YDR162C, strain NBP2, hits give low values 0.962 | locus YDR195W, strain ref2 1.01 | locus YDR297W, strain sur2, hits give low values 1.01 | locus YDR318W, strain mcm21, hits give low values 1.01 | locus YDR334W, strain swr1, hits give low values 1.02 | locus YDR335W, strain msn5, hits give low values 1.02 | locus YDR363W, strain ESC2, hits give low values 1 | locus YDR388W, hits give low values 0.998 | locus YDR392W, strain spt3, hits give low values 0.944 | locus YDR502C, strain sam2, hits give low values 1 | locus YEL003W, strain gim4, hits give low values 1.01 | locus YEL037C, strain rad23, hits give low values 1.01 | locus YEL061C, strain CIN8 (second series), hits give low values 1.01 | locus YEL061C, strain CIN8, hits give low values 0.986 | locus YER002W, strain NOP16, hits give low values 0.991 | locus YER015W, strain faa2, hits give low values 1.02 | locus YER016W, strain bim1, hits give low values 1.02 | locus YER110C, hits give low values 0.994 | locus YER111C, strain swi4, hits give low values 1 | locus YER155C, strain BEM2 (second series), hits give low values 1.02 | locus YER155C, strain BEM2, hits give low values 0.993 | locus YER167W, strain BCK2, hits give low values 0.98 | locus YFR010W, strain ubp6, hits give low values 1.02 | locus YGL078C, strain dbp3, hits give low values 0.99 | locus YGL086W, strain mad1, hits give low values 1.01 | locus YGL167C, strain pmr1, hits give low values 1.01 | locus YGL173C, strain kem1, hits give low values 1.01 | locus YGL227W, strain vid30, hits give low values 1.01 | locus YGL240W, strain doc1, hits give low values 0.996 | locus YGL248W, strain PDE1, hits give low values 0.974 | locus YGL253W, strain hxk2, hits give low values 1.01 | locus YGR078C, strain PAC10, hits give low values 0.981 and 0.985 | locus YGR135W, strain pre9, hits give low values 0.985 | locus YGR229C, strain SMI1, hits give low values 1.01 | locus YGR252W, strain gcn5, hits give low values 1.05 | locus YHR013C, strain ard1, hits give low values 1.01 | locus YHR027C, strain rpn1, hits give low values 1.01 | locus YHR030C, strain SLT2, hits give low values 0.983 | locus YHR079C, strain IRE1 (second series), hits give low values 1 | locus YHR094C, strain hxt1, hits give low values 0.992 | locus YHR129C, strain ARP1, hits give low values 0.988 | locus YHR142W, strain chs7, hits give low values 1.01 | locus YHR200W, strain rpn10, hits give low values 0.994 | locus YIL066C, strain RNR3, hits give low values 0.985 | locus YIL073C, strain SPO22, hits give low values 0.998 | locus YIL125W, strain kgd1, hits give low values 0.997 | locus YIR030C, strain dcg1, hits give low values 0.983 | locus YJL092W, strain hpr5, hits give low values 1.01 | locus YJL095W, strain BCK1 (second series), hits give low values 1.01 | locus YJL095W, strain BCK1, hits give low values 1 | locus YJL115W, strain asf1, hits give low values 1.03 | locus YJL129C, strain trk1, hits give low values 1.05 | locus YJL134W, strain LCB3, hits give low values 0.98 | locus YJL154C, strain vps35, hits give low values 1.02 | locus YJL164C, strain tpk1, hits give low values 1.01 | locus YJL166W, strain qcr8, hits give low values 1.01 | locus YJL168C, strain set2, hits give low values 0.998 | locus YJL187C, strain SWE1 (second series), hits give low values 0.978 | locus YJL187C, strain SWE1, hits give low values 1.01
